Rows were chosen to be rich in hits. Some 8.7% of all compounds tested hit in one or more screens of this group.
Sfp PPTase inh – blocks B. subtilis Sfp PPTase activity; Q9F4F7; Potency, µM, without a hit: largest response in the series, negative = inhibition, actives largely listed as inhibitors; Biochemical Sfp PPTase activity, qHTS; AID 1490; 3.5% of 310,000 active;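 also: the enzyme is Sfp with the accession as filed and its product quenches rhodamine fluorescence; 0% = enzyme reaction without inhibitor and -100% = no enzyme wells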
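Fluorescence-quenching assay with 15 nM Sfp, 5 uM rhodamine-CoA and 12.5 uM BHQ-2-labelled ybbR peptide in pH 7.6 Hepes/MgCl2 buffer. Enzyme was pre-incubated with compound for 15 min at room temperature. Rate was taken from the 30-min fluorescence change (525/598 nm).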
12-LOX inh – blocks human arachidonate 12S-lipoxygenase | P18054 | Potency, µM (doses to about 108 µM), without a hit: at the top dose activity change, negative = inhibition, actives largely listed as inhibitors | 1.1% of 580,000 active | purified 12hLO, xylenol orange hydroperoxide absorbance; also: % is scaled to controls: 0 for no effect and ±100 for the full control effect
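Purified human 12hLO (150 nM final) in 25 mM Hepes, 0.01% Triton X-100, pH 7.0 was preincubated 15 min at room temperature with compound. Then 40 uM arachidonic acid was added, 30 min. Hydroperoxide was read by Fe-XO absorbance ratio 573/405 nm.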
HP1b chromo inh – inhibitors of HP1-beta chromodomain binding to methylated histone tails; AlphaScreen HP1-beta / biotin-H3K9me3 peptide binding; Potency, µM (series often up to 114 µM), for inactives: at the highest dose activity change, negative = inhibition, usual class: inhibitors; 0.56% of 390,000 active; AID 540317; also: nearly all actives have a fitted effect of over 70% in size
Target sequence (P83916 whole entry, looked up): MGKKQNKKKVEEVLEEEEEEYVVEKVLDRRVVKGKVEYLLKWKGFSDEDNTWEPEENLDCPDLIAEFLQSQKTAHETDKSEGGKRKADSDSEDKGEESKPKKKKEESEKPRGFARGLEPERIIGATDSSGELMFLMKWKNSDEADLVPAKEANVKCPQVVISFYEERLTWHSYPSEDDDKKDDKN
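HP1-beta protein (50 nM final) preincubated 30 min at room temperature with biotinylated H3(1-18)K9me3 peptide (50 nM) in PBS pH 7.4, 0.01% Tween-20, then compound added for 30 min. AlphaScreen streptavidin donor/nickel chelate acceptor beads (10 ug/mL final), 30 min dark, luminescence read.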
G9a inh – blocks human histone lysine methyltransferase G9a | Q96KQ7 | G9a H3K9 monomethylation, AlphaScreen, 2 h | Potency, µM (titrated, usually from 102 µM), without a hit: at the highest dose activity, negative = inhibition, hits mostly inhibitors | 8.8% of 350,000 active | AID 504332; also: % is scaled to controls: 0 for no effect and ±100 for the full control effect; nearly all actives have a fitted effect of over 75% in size
Target sequence (Q96KQ7 913-1193 limits assumed): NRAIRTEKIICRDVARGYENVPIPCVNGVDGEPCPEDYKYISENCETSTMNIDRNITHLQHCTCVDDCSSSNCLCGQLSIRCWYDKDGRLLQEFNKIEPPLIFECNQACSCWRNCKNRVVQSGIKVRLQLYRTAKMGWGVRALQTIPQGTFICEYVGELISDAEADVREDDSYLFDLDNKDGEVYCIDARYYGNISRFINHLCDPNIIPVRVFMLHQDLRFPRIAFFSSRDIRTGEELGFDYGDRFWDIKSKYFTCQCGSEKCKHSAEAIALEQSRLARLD
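Methyltransferase reactions run at room temperature for 2 h (20 nM enzyme, 500 nM biotin-H3K9 peptide, 20 uM SAM) after a 15 min compound preincubation; product detected by AlphaScreen beads and anti-H3K9me1 antibody.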
JMJD2A Tudor – JMJD2A Tudor domain (human) inhibition. O75164. AlphaScreen JMJD2A-Tudor / H3K4me3 peptide binding. Potency, µM (doses to about 114 µM), inactives show at the top dose activity change, negative = inhibition, usual class: inhibitors. 4.4% of 390,000 active. AID 504339; also: % is scaled to controls: 0 for no effect and ±100 for the full control effect; nearly all actives have a fitted effect of over 50% in size
BAZ2B inh – inhibitors of human BAZ2B bromodomain | Q9UIF8 | AlphaScreen BAZ2B-H3K14Ac peptide displacement | Potency, µM (highest dose often 114 µM), without a hit: at the highest dose activity change, negative = inhibition, most hits filed as inhibitors | 4.4% of 360,000 active; also: % is scaled to controls: 0 for no effect and ±100 for the full control effect; nearly all actives have a fitted effect of over 60% in size
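Protein-peptide AlphaScreen: BAZ2B 50 nM, b-H3K14Ac 50 nM, 1x PBS pH 7.4 + 0.01% Tween-20. Preincubation 30 min RT; cpd 30 min RT (top 110 uM); beads 20 min RT, light-protected.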
* marks the source's active call; other numbers are inactive results; u = inconclusive; x = no result given; [ ] = dose if it differs, or a comment. Calls follow the shape of the dose curve; as a rule, active = well fitted curve in the direction sought with a large enough effect; inconclusive = small, poorly fitted or top-dose-only effect, or another doubt; inactive = no such curve, though single readings can be large; an effect the other way counts as inactive or inconclusive. Potency is read from the fitted curve at half-maximal effect.

SMILES	Sfp PPTase inh	12-LOX inh	HP1b chromo inh	G9a inh	JMJD2A Tudor	BAZ2B inh
COc1ccccc1CNC(=O)C1CCCN(Cc2cccnc2)CCC(=O)NCC1 (stereo not drawn)	x	25%	x	x	x	x
COC(=O)c1cc2c(C)c(C)c3ccccn3c-2c1C(=O)OC	-6%	0%	13%	7%[12.7 µM]	-19%	3%
COc1ncccc1-c1ccnc(-c2nnc(C)n2Cc2ccccc2)c1	x	8%[176 µM]	x	x	x	x
O=S1(=O)CCC(N=Cc2cc(Br)ccc2O)C1 (stereo not drawn)	-2%	28µM*	17%	9%[12.7 µM]	-8%	-2%
C(=NN=C1c2ccccc2-c2ccccc21)c1c[nH]c2ccccc12	x	-14%	u	x	22µM*	x
CSCCC(NC(=O)c1ccccc1Cl)C(=O)NC1CCN(Cc2ccccc2)CC1 (stereo not drawn)	1%	-10%	0%	1.6µM*	-16%	-38%
CCc1nc2ccc(C(=O)Nc3ncccc3O)cc2nc1CC	x	-2%	x	x	x	x
Cc1c(C(=O)O)cccc1-c1ccc(/C=C2\SC(=O)NC2=O)o1	-9%	-18%	17%	x	-28%	-7%
COc1ccc(N2CCN(S(=O)(=O)CCNS(=O)(=O)c3ccccc3)CC2)cc1	x	u	29%	14µM*	8%	-3%
O=C(NCc1ccc(F)cc1)[C@@H]1C[C@@H](c2cccc(C(F)(F)F)c2)N(CC2CCOCC2)C1	x	-8%	x	x	x	x
O=Cc1ccc2oc3nc4n(c(=O)c3c(=O)c2c1)CCCS4	-8%	-9%	u	u	u	56µM*
COc1ccc(OCc2cc(C(=O)N3CCN(CC4CC4)CC3)n[nH]2)c(Cl)c1	x	52%	x	x	x	x
O=[N+]([O-])c1ccc(C(O)CN2CCN(Cc3ccccc3)CC2)cc1 (stereo not drawn)	19%	10%	12%	-21%	-10%	2%
CCOC(=O)C1=C(c2ccccc2)NC(N)=NC1c1ccc(OCc2ccc(Cl)cc2)c(OC)c1 (stereo not drawn)	32µM*	u	-17%[57 µM]	-44%[59 µM]	u	u
CC(c1cccc([N+](=O)[O-])c1)N(C)C(=O)c1ccc2c(c1)NC(=O)CS2 (stereo not drawn)	x	-8%	x	x	x	x
Cc1ccc(-c2nc(C(=O)N3CCN(c4cccc(C)c4C)CC3)no2)cc1	x	5%	x	x	x	x
CC1CCN(c2cc(N)c(Cl)cc2[N+](=O)[O-])CC1	1%	u	-17%	50µM*	u	u
CCOC(=O)CSc1nnc(CNc2cccc(Cl)c2)n1-c1ccccc1	-10%	5%	34%	-3%[12.7 µM]	-15%	-38%
O=C(O)C1CSC(c2coc3ccccc3c2=O)N1 (stereo not drawn)	45µM*	-34%	u	u	25µM*	50µM*
COc1ccc2c(c1)C1NC(=S)N[C@@](C)(O2)C1C(=O)Nc1ccccc1 (stereo partly drawn)	2%	u	25%	6%[12.7 µM]	-17%	-2%
N#C/C(=C\c1ccc(-c2ccc(Br)cc2)o1)C(=O)Nc1ccccc1O	x	-23%	10%	-24%[59 µM]	-17%	-1%
CN(C)c1ccc(/C=C(\NC(=O)c2ccccc2)C(=O)NCc2ccncc2)cc1	5%	2%	-7%	28µM*	-31%	-22%
CCNC(=O)c1cccnc1OC1CCN(C(=O)Cc2cccc(Cl)c2)C1 (stereo not drawn)	x	-3%	x	x	x	x
O=C(NC1CCCc2c1[nH]c1ccc(F)cc21)c1cccs1 (stereo not drawn)	x	27%	x	x	x	x
Cc1cccc(-n2c(CNC(=O)Cc3ccccc3)n[nH]c2=S)c1	13%	-17%	36%	20µM*	4µM*	-14%
SMILES	Sfp PPTase inh	12-LOX inh	HP1b chromo inh	G9a inh	JMJD2A Tudor	BAZ2B inh
COCc1cc(C[C@@H]2CC[C@H](O)[C@@H](CNC(C)C)O2)no1	x	77%[176 µM]	x	x	x	x
O=C(c1ccco1)N1CCC(OC2CCN(Cc3cccnc3)CC2)CC1	x	42%	x	x	x	x
CC(C)Sc1nc(N2CCOCC2)c2c(c1C#N)CC(C)(C)N(C)C2	-8%	u	-10%	-14%[12.7 µM]	11µM*	-8%
O=C(NCc1ccc(F)cc1)[C@@H]1C[C@@H](c2ccc(F)cc2)N([S+](=O)([O-])c2cccnc2)C1	x	-1%	x	x	x	x
O=C(NCc1ccccc1)c1sc(=S)n2c1[nH]c(=O)c1ccccc12	8%	u	-22%	28µM*	u	45µM*
Cc1sc2nc(CN3CCOCC3)[nH]c(=S)c2c1C	8.9µM*	u	8%	40µM*	-27%	-34%
CCOC(=O)c1c(-c2ccccc2)csc1NC(=O)C(C)NCc1ccco1 (stereo not drawn)	u	-3%	28µM*	25µM*	u	50µM*
Cc1cc(Nc2ccc(N(C)C)cc2)n2ncnc2n1	32%	-36%	11%	45µM*	-15%	-8%
CC(C)CC1CCCCC1OC(=O)C[N+]1(C)CCCCC1 (stereo not drawn)	12%	u	-12%	u	u	-33%
COC(=O)C1=C(C)N(CCc2ccc(OC)c(OC)c2)C(=O)/C1=C\N(C)C	-23%	0%[57.4 µM]	46%	45µM*	-6%	-3%
CCOc1cc2c(c3c1C(c1ccccc1)N(S(=O)(=O)c1ccc(C)cc1)C3)C(=O)C=CC2=O (stereo not drawn)	x	1.1µM*	x	x	x	x
COCC1CN(C(C)=O)CC12CCN(C(=O)C1CNC1)CC2 (stereo not drawn)	x	25µM*	x	x	x	x
COc1ccccc1NS(=O)(=O)c1cc(NC(=O)Nc2ccc(Cl)cc2Cl)ccc1N1CCCCC1	-9%	-25%	u	3.5µM*	-32%	-6%
CCOc1ccc(NCc2cc3cc(OC)ccc3[nH]c2=O)cc1	-1%	-16%	-4%	u	u	-27%
CC(NC(=O)CCCc1c[nH]c2ccccc12)c1ccncc1 (stereo not drawn)	x	48%	x	x	x	x
CN1c2ccccc2C(C)(C)[C@]12C=Cc1cc(O)ccc1O2	-15%	-76%	u	u	56µM*	40µM*
CCN1CCc2c(sc(NC(=S)NC(=O)c3ccccc3)c2C#N)C1	56µM*	u	u	17%[0.0925 µM]	50µM*	u
CCc1noc(C)c1C(=O)N1C[C@@H](C(=O)O)C[C@@H](C(=O)N2CCCC2)C1	x	34%	x	x	x	x
CCn1ccnc1CN1CCCC(CO)(Cc2cccc(OC)c2)C1 (stereo not drawn)	2%	4%	17%	-6%	-25%	89µM*

From PubChem
